Glioma ERSR ind – ER stress response induction in glioma; 420,000 tested, 0.02% active; Potency, µM, for the others: top-dose activation, most hits filed as activators; U87-MG GRP78 promoter luciferase reporter, 16 h; also: series mostly up to about 76 µM; % of control where 0% means no effect; nearly all actives have a fitted effect of over 35% in size
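Stably transfected U87-MG human glioma cells carrying a GRP78-based luminescent sensor were seeded at 1000 cells/well, pin-dosed with compounds and incubated 16 h. Luciferase reagent was then added, and end-point luminescence was read after 10 min at room temperature.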
PINK1 modulator – modulators of PINK1 expression; PINK1 immunofluorescence, high-content cytometry, 24 h; 410,000 tested, 0.2% active; Potency, µM (top dose mostly 76.6 µM), for inactives: at the highest dose activation (PINK1 increase), actives largely listed as activators; active = well fitted activation curve with a large enough effect; inconclusive = small, poorly fitted or top-dose-only effect; cell line not stated here; also: % of control where 0% means no effect; nearly all actives have a fitted effect of over 65% in size
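Cells are seeded, rested 12 hours, then given compound at five concentrations or DMSO for 24 hours. After fixation, blocking and antibody staining, PINK1 amount and mitochondrial localization are scored; CCCP serves as control.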
Vif-A3F inh – inhibitors of Vif-A3F interaction. HeLa A3F-eYFP + Vif (tagged APOBEC3F with the HIV-1 protein that degrades it), YFP fluorescence increase. 390,000 tested, 0.2% active. Potency, µM (series often up to 46.1 µM), for inactives: top-dose activity, negative = active; also: % of control where 0% means no effect; nearly all actives have a fitted effect of over 65% in size
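Fluorescence increase (Ex 488/Em 500-530) after overnight compound treatment at 37 deg C flags inhibition of Vif-driven A3F-eYFP loss in stable HeLa A3F-eYFP/Vif cells seeded overnight beforehand.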
Abeta yeast res – A-beta toxicity reversal in yeast; Potency, µM (doses to about 46.1 µM), most hits filed as activators; 410,000 tested, 0.063% active; AID 1347071; yeast expressing A-beta42, growth rescue, OD600, 48 h; response scale: 0% DMSO, 100% iron-clioquinol control; also: nearly all actives have a fitted effect of over 55% in size
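Yeast A-beta toxicity model in growth medium with pinned compounds, 48 h at 30 C; growth read as absorbance at 600 nm. Normalized to FeCl3/clioquinol equimolar mix (positive) and DMSO (negative).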
FUS suppressor – FUS proteinopathy suppression in yeast | S. cerevisiae FUS-expressing, growth rescue, OD600, 24 h | Potency, µM (highest dose often 76.6 µM), hits mostly activators | 390,000 tested, 0.24% active | AID 1347120;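 also: plate controls were DMSO vehicle for no effect and reference control for full effect; nearly all actives have a fitted effect of over 55% in size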
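Cultures pregrown in 2.5% raffinose medium are shifted to minimal medium containing 2% galactose to express toxic FUS. Compounds are tested at several concentrations. After 24hr at 30C, growth is quantified at 600 nm absorbance.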
Vif-APOBEC3G blk – Vif-A3G binding inhibition. 410,000 tested, 0.076% active. Q9HC16. Potency, µM (doses to about 46.1 µM), for inactives: at the top dose activity, negative = active, usual class: inhibitors. AID 602310. HeLa A3G-eYFP + Vif (tagged APOBEC3G with the HIV-1 protein that degrades it), YFP fluorescence, overnight; also: % is scaled to controls: 0 for no effect and ±100 for the full control effect; nearly all actives have a fitted effect of over 60% in size
Target sequence (Q9HC16 whole entry, looked up): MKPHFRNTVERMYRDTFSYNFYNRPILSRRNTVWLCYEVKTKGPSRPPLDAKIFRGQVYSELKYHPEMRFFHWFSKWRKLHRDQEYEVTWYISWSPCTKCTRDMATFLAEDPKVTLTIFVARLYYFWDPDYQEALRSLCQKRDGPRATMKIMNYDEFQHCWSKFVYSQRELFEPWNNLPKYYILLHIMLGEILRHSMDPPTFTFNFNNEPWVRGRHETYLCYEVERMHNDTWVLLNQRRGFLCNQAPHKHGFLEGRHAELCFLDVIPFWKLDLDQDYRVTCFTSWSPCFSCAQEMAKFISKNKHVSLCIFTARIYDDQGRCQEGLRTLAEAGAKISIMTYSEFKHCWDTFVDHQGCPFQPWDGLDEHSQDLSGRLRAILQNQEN
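Read-out is eYFP fluorescence (Ex 488/Em 500-530) from Vif-expressing HeLa A3G-eYFP cells; more signal means A3G escaped Vif-mediated degradation. Cells plated overnight, compound pinned in, incubated overnight at 37 deg C.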
Starred values were filed as active, the others as inactive; i = inactive; ? = inconclusive; nt = no result given; [ ] = another dose, or the depositor's remark. Compounds with a hit are over-represented: about 0.69% of the library has one in this group of screens. Unless noted, calls follow the shape of the dose curve; as a rule, active = well fitted curve in the direction sought with a large enough effect; inconclusive = small, poorly fitted or top-dose-only effect, or another doubt; inactive = no such curve, though single readings can be large; an effect the other way counts as inactive or inconclusive. Potency is read from the fitted curve at half-maximal effect.

SMILES	Glioma ERSR ind	PINK1 modulator	Vif-A3F inh	Abeta yeast res	FUS suppressor	Vif-APOBEC3G blk
COC(=O)C1CCN(Cc2ccc3c(c2)CN(C(=O)C2Cc4ccccc4O2)CCO3)CC1 (stereo not given)	-7%	2%	nt	nt	nt	nt
CCCOc1ccc(CNC(=S)Nc2ccccc2)cc1Cl	-2%	?	?	11µM*	i	-4%
COc1ccc(NC(=O)CSc2nc3sc4c(c3c(=O)n2-c2ccc(OC)cc2)CCN(C)C4)cc1	-3%	4%	6%	i	?	1%
Cc1c(C(=O)N2CC3CCC2C3)sc2ncnc(NCCc3c[nH]c4ccccc34)c12 (stereo not given)	-2%	0%	nt	nt	nt	nt
CC(C)(C)n1ncc2c(=O)n(Cc3ccc(C#N)cc3)cnc21	-2%	nt	nt	nt	nt	0%
Cc1ccc(NC(=S)NNc2ncc(C(F)(F)F)cc2Cl)cc1	-12%	32µM*	1%	i	i	-5%
N#Cc1c(C(F)(F)F)cc(-c2ccccc2)nc1SCC(=O)Nc1sc2c(c1C#N)CCC2	-5%	13µM*	?	i	i	?
CN(C)c1ccc(C2C=C(c3ccc(Cl)cc3OC(F)F)Nc3ncnn32)cc1 (stereo not given)	3%	2%	nt	i	?	8.9µM*
CC1(C)CC(=O)C2=C(C1)Nc1cc3c(cc1C2c1ccc(F)cc1)OCO3 (stereo not given)	-1%	-1%	nt	i	i	1%
O=C(O)c1ccc(N2C(=O)CC(SC(=Nc3ccccc3)Nc3ccccc3)C2=O)cc1 (stereo not given)	8%	6%	4%	i	i	0%
CCC1C(=O)NCCN1Cc1ccc2c(c1)CN(Cc1cccc(OC)c1OC)CCO2 (stereo not given)	1%	0%	nt	nt	nt	nt
CCCCCCOc1ccc(C2C(=O)N(C3CCCCC3)CC(=O)N2CCC)cc1 (stereo not given)	-4%	1%	-1%	i	i	3%
Cc1c(C(=O)NCC2COCCO2)cnn1-c1ncc2c(n1)-c1ccccc1CC2 (stereo not given)	1%	-1%	nt	nt	nt	nt
COc1cccc(/C=N/NC(=O)c2cc3c(OC)c(OC)ccc3[nH]2)c1OC	-3%	15%	5%	i	i	4µM*
CCn1cc(C(=O)O)c(=O)c2cc(F)c(N/N=C/c3ccccc3[N+](=O)[O-])cc21	-5%	40µM*	3%	i	i	3%
COc1ccccc1NC(=O)Nc1nc(CC(=O)NCc2c(F)cccc2F)cs1	2%	-3%	4%	i	i	0%
O=[N+]([O-])c1ccc(O)c(/C=N/NC(=S)Nc2ccc(Cl)cc2Cl)c1	0%	40µM*	?	i	i	-6%
O=S(=O)(Nc1nc2ccccc2nc1OCC(F)(F)F)c1cccs1	-5%	1%	25µM*	i	i	-5%
O=C(CN1Cc2ccccc2OC(c2ccsc2)C1)NCC1OCCc2ccccc21 (stereo not given)	-2%	-1%	nt	nt	nt	nt
COC(=O)C1=C(C(=O)OC)[C@]2([C@@H]3CC=CCN[C@@H](Cc4ccccc4)C(=O)N3Cc3ccccc3)C=C[C@H]1O2	-4%	-2%	0%	i	i	0%
O=C(Nc1nc2ccc(S(=O)(=O)N3CCCCC3)cc2s1)c1cccnc1	-2%	5%[38.3 µM]	-6%	i	?	-20%
CCc1c(C)nc2ncnn2c1N1CCC(C(=O)Nc2ccccc2)CC1	-3%	13µM*	1%	i	i	2%
C[n+]1c2n(c3ccccc31)N=C(c1ccc(-c3ccccc3)cc1)CS2	-3%	13µM*	-3%	i	i	-5%
O=[N+]([O-])c1ccc(C=CC=Cc2ccccc2)cc1	2%	32µM*	-13%	i	i	-7%
